Experimental data as given in the supplement of paper PMC6555819.

How the values were obtained:
Assay in all cases: PBM binding z-score (relative to random genomic background probes); higher = stronger binding; sequences stand for … in GC…GCGATTGACAGCGTAGAATGAAGG
[1] = test system: FXR:RXRa (NR concentration 270 nM, RXRa partner concentration 90 nM)
Procedure, shortened: (§1)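 Each nuclear receptor dimer, without ligand, was incubated for 1 h on custom Agilent 4×180K protein-binding microarrays. Binding was detected with antibodies against each partner (one per run), and scanned fluorescence was regression-normalized. The binding z-scores are referenced to random human genomic background probes.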

[2] = test system: LXRa:RXRa (NR concentration 270 nM, RXRa partner concentration 90 nM)
Procedure, shortened: as §1

[3] = test system: LXRa homodimer (NR concentration 270 nM)
Procedure, shortened: as §1

[4] = test system: LXRb:RXRa (NR concentration 270 nM, RXRa partner concentration 90 nM)
Procedure, shortened: as §1

[5] = test system: LXRb homodimer (NR concentration 270 nM)
Procedure, shortened: as §1

[6] = test system: PPARa:RXRa (NR concentration 270 nM, RXRa partner concentration 90 nM)
Procedure, shortened: as §1

[7] = test system: PPARg:RXRa (NR concentration 180 nM, RXRa partner concentration 90 nM)
Procedure, shortened: as §1

[8] = test system: PPARg:RXRa 270nM:90nM, anti-RXR (NR concentration 270 nM, RXRa partner concentration 90 nM)
Procedure, shortened: as §1

[9] = test system: PPARg:RXRa 30nM:10nM, anti-RXR (NR concentration 30 nM, RXRa partner concentration 10 nM)
Procedure, shortened: as §1

[10] = test system: PPARg:RXRa 90nM:30nM, anti-RXR (NR concentration 90 nM, RXRa partner concentration 30 nM)
Procedure, shortened: as §1

[11] = test system: PPARg:RXRa DBDmut IVT, anti-RXR (DBD mutation: RXRa K156A/R161A, NR concentration 270 nM, RXRa partner concentration 90 nM)
Procedure, shortened: as §1

[12] = test system: PPARg:RXRa IVT, anti-PPARg (NR concentration 270 nM, RXRa partner concentration 90 nM)
Procedure, shortened: as §1

[13] = test system: PPARg DBDmut:RXRa IVT, anti-PPARg (DBD mutation: PPARg1 K132A/R137A, NR concentration 270 nM, RXRa partner concentration 90 nM)
Procedure, shortened: as §1

[14] = test system: PPARg DBDmut IVT, anti-PPARg (DBD mutation: PPARg1 K132A/R137A, NR concentration 270 nM)
Procedure, shortened: as §1

[15] = test system: PPARg homodimer (NR concentration 180 nM)
Procedure, shortened: as §1

[16] = test system: PXR:RXRa (NR concentration 270 nM, RXRa partner concentration 90 nM)
Procedure, shortened: as §1

[17] = test system: PXR homodimer (NR concentration 270 nM)
Procedure, shortened: as §1

[18] = test system: RARa:RXR (NR concentration 270 nM, RXRa partner concentration 90 nM)
Procedure, shortened: as §1

[19] = test system: RARa homodimer (NR concentration 270 nM)
Procedure, shortened: as §1

[20] = test system: RARb:RXRa (NR concentration 270 nM, RXRa partner concentration 90 nM)
Procedure, shortened: as §1

Sequence	PBM binding z-score [1]	PBM binding z-score [2]	PBM binding z-score [3]	PBM binding z-score [4]	PBM binding z-score [5]	PBM binding z-score [6]	PBM binding z-score [7]	PBM binding z-score [8]	PBM binding z-score [9]	PBM binding z-score [10]	PBM binding z-score [11]	PBM binding z-score [12]	PBM binding z-score [13]	PBM binding z-score [14]	PBM binding z-score [15]	PBM binding z-score [16]	PBM binding z-score [17]	PBM binding z-score [18]	PBM binding z-score [19]	PBM binding z-score [20]
GGTGCTAGGTCAGGTTGGTCAGCTAACGGGTACG	1.56	1.33	0.61	1.09	0.134	1.71	1	1.8	0.315	1.35	2.64	3.08	-0.502	-0.0479	1.8	0.63	0.481	1.2	1.12	3.56
TCATATAGGTAAAGGTGAAACTCGAACGATATGA	0.837	1.52	-0.0632	1.7	-0.204	3.58	4.46	4.88	4.59	5.12	4.08	4.59	1.59	2.12	1.36	1.13	-0.357	1.76	0.238	2.05
GGAACGAGGGAAAAGTTGATAGCATCTGTCGACG	-0.286	-0.349	-0.321	-0.59	-0.568	1.15	2.04	3.68	1.71	3.49	-0.174	0.0196	-0.986	-1.13	-0.562	-0.557	-0.343	-0.659	-0.0387	-0.212
CCTGCTAGATCAATGGTCAGCTAAAGCAGCTCGC	-0.932	-0.902	-0.811	-0.945	-0.566	-0.697	-0.182	0.115	-0.8	-0.292	-0.539	-0.867	-1.21	-1.31	-0.942	-0.879	-0.691	-0.744	-0.962	-0.116
TCTTGTACATCAGCAGGTTAAGAAAGCTGGCCAA	0.22	0.475	-0.073	0.542	0.127	0.883	-0.203	1.47	2.81	2.33	1.51	0.722	-0.0534	0.403	-0.0357	0.478	-0.155	0.59	0.183	0.473
CGAACTAGGTCAGAACAGGAAAGTGAAGGATGAT	0.901	0.447	-0.258	0.38	-0.116	3.21	5.08	4.29	1.92	3.33	7.16	6.78	2.1	0.812	0.835	0.0929	-0.161	0.482	-0.00201	2.72
CAAACTAGGTCACCGGAAGGTGAAAGTCCGCATG	4.95	3.97	0.466	3.14	0.0268	5.42	9.29	7.34	5.78	7.31	8.74	8.89	2.99	0.925	4.64	2.98	0.142	4.74	0.555	4.54
ATCTGTAGGTTAAGGGTCATTCAGGTTGGTTCGC	5.22	5.26	3.63	4.56	1.72	5.72	9.93	9.03	9.65	10.6	3.99	5.75	1.73	1.69	3.99	5.59	3.35	6.53	2.88	3.77
TAGCCTAGGTCAGTTCGGGCCAGTATACGCTATA	1.39	0.745	-0.272	0.551	-0.0472	1.22	0.33	0.647	-0.293	0.114	0.449	1.21	-0.878	-1.14	-0.282	1.53	-0.352	0.927	-0.951	2.92
GCGACTGGGGCATCAGCAGGTTAACATAACTTAA	-0.169	-0.338	-0.456	1.01	-0.643	1.27	1.18	1.16	0.116	0.609	3.98	3.26	-0.488	-1.04	0.292	0.289	-0.239	0.486	-0.18	0.898
TCATATAGGTAATACAGGAGAAAGTCGGCATCTA	0.853	1.01	0.161	0.676	0.172	1.07	1.23	2.37	3.96	2.81	4.09	2.1	1.79	0.92	0.788	0.627	0.0379	0.706	1.13	0.369
TCTTGTAGATCAATAGAGATTAAGAAAGTGCGCT	-0.285	0.252	-0.543	-0.171	-0.122	-0.000927	0.302	1.34	2.5	2.08	1.45	0.39	0.292	1.02	-0.0923	0.374	0.261	-0.0638	0.076	-0.192
TCTATTACTTGAAGGGCAACCGACGAGTCCGTTT	0.851	1.02	0.425	1.19	0.925	1.48	0.388	2.11	3.96	3.26	2.52	0.782	1.07	1.12	0.761	1.01	0.901	1.02	1.4	1.59
TATACCGGGTCAAAGGCCAGAGTACGAATGTCGA	5.68	5.19	1.56	3.95	1.32	6.35	8.61	7.39	6.12	7.45	2.58	5.47	0.885	1.2	2.12	3.61	0.647	4.89	0.935	3.88
